Source: PubChem BioAssay
Compounds with a hit are over-represented: about 7.3% of the library has one in this group of screens.
AmpC inh detg = inhibitors of E. coli AmpC beta-lactamase with detergent; P00811; AmpC hydrolysis of nitrocefin, absorbance 480 nm, 0.01% Triton; Potency, µM (doses to about 114 µM), without a hit: top-dose activity change, negative = inhibition, most hits filed as inhibitors; 0.041% of 370,000 active; AID 485294;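 also: potency is read from the fitted curve at half-maximal effect; 0% = no-compound wells and -100% = no-enzyme wells; nearly all actives have a fitted effect of over 25% in size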
Target sequence (P00811 whole entry, looked up): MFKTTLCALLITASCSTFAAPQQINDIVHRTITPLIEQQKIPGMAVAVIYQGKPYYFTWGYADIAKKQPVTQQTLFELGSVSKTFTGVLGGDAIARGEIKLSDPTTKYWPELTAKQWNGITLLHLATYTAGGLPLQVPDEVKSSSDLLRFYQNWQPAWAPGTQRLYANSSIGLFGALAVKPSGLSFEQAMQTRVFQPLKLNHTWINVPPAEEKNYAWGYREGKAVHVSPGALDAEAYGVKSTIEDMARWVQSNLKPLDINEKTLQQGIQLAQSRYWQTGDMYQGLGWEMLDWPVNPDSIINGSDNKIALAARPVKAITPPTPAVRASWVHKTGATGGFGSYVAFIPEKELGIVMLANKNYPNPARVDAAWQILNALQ
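20 mM phosphate pH 7.0 + 0.01% (detergent screen) or 0.0001% Triton X-100; 5.3 nM AmpC reagent; cpd preinc 15 min RT; nitrocefin (800 uM stock) to start; A480 q20 s × 4 min; Activity was normalised to no-enzyme and no-compound control wells.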
HCV inh = blocks hepatitis C virus; Huh7.5.1 HCVcc-Cre infection, luciferase reporter, 44 h; Potency, µM (series often up to 41.8 µM), without a hit: at the highest dose activity change, negative = inhibition, most hits filed as inhibitors; 3.4% of 340,000 active; AID 651820; also: potency is read from the fitted curve at half-maximal effect
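Antiviral activity was scored by luciferase reporter output from cells infected with HCVcc-Cre (~0.5 moi) in presence of compound, 44 h infection period, cells seeded 1,000/well 4 h prior.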
AmpC inh no detg = AmpC beta-lactamase inhibition without detergent | P00811 | AmpC nitrocefin hydrolysis, absorbance 480 nm, 0.0001% Triton | Potency, µM (titrated, usually from 57.1 µM), for the others: at the top dose activity change, negative = inhibition, most hits filed as inhibitors | 0.52% of 330,000 active | AID 485341;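 also: potency is read from the fitted curve at half-maximal effect; plate controls were no compound for no effect and no enzyme for full effect; nearly all actives have a fitted effect of over 20% in size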
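20 mM phosphate pH 7.0 + 0.01% (detergent screen) or 0.0001% Triton X-100; 5.3 nM AmpC reagent; cpd preinc 15 min RT; nitrocefin (800 uM stock) to start; A480 q20 s × 4 min; Activity was normalised to no-enzyme and no-compound control wells.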
HCMV inh = inhibitors of human cytomegalovirus; AID 1259415; activity change, negative = inhibition, % at 57.5 µM; HFF cells, HCMV-luciferase reporter, 72 h; active compounds read low; 4.5% of 410,000 active; in the data active = activity change below about -60%; inconclusive = no clear call, values can overlap the other calls; inactive = above about -39%
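Two compound doses tested in HFFs infected with HCMV-luciferase, MOI 1 PFU/cell, 72 h at 37C. Lysate luminescence read with OneGlo; data normalized against buffer-only and 10uM Salinomycin inhibitor controls.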
FMDV antiviral = foot and mouth disease virus antiviral activity | FMDV antiviral cell-based qHTS | AID 1159524 | Potency, µM (series often up to 57.9 µM), for inactives: at the top dose activity change, negative = inhibition, usual class: inhibitors | 1.2% of 410,000 active; calls by dose curve; tested in HEK293T cells; also: read-out not given here; potency is read from the fitted curve at half-maximal effect; nearly all actives have a fitted effect of over 45% in size
An asterisk follows results filed as active. Unless noted, calls follow the shape of the dose curve; as a rule, active = well fitted curve in the direction sought with a large enough effect; inconclusive = small, poorly fitted or top-dose-only effect, or another doubt; inactive = no such curve, though single readings can be large; an effect the other way counts as inactive or inconclusive. Unless noted, % is scaled to controls: 0 for no effect and ±100 for the full control effect.

For Cc1ccc(NC(=O)c2nc(S(C)(=O)=O)ncc2N(Cc2ccco2)Cc2cccs2)cc1C the results were AmpC inh detg -1%, HCMV inh -16 and FMDV antiviral -18%.
CN(C)CCNC(=O)CC1(C)N=C(c2ccc(-c3ccccc3)cc2)N(C)O1 (centres undefined) was read as HCMV inh -10.
O=c1cc(CN2CCN(S(=O)(=O)c3cccc(Cl)c3)CC2)c2ccc(O)cc2o1 was read as HCV inh inconclusive, AmpC inh no detg -51%, HCMV inh 0 and FMDV antiviral -24%.
O=[N+]([O-])c1ccccc1S(=O)(=O)NCCSCc1ccco1 was read as AmpC inh detg -7%, HCV inh 0%, AmpC inh no detg -34%, HCMV inh 8 and FMDV antiviral 17%.
O=C(O)CCCCCCCCc1cn(Cc2ccc(C(=O)c3ccccc3)cc2)nn1 was read as AmpC inh detg inconclusive, HCV inh -18%, AmpC inh no detg -24%, HCMV inh -5 and FMDV antiviral -15%.
`Cc1csc(N/N=C/c2ccc(O)c([N+](=O)[O-])c2)n1` gave AmpC inh detg 4%, HCV inh -4%, AmpC inh no detg -50%, HCMV inh 11 and FMDV antiviral 56%.
For CCN(CC(=O)NCc1ccc(F)cc1)C(=O)C1CC1C (centres undefined) the results were AmpC inh detg -11%, HCV inh 28%, AmpC inh no detg -6%, HCMV inh 10 and FMDV antiviral -3%.
Screening COc1cccc(CN2C(=O)COCc3cc(-c4cccc(CO)c4)ccc32)c1 returned HCMV inh -17.
Screening COc1ccc(NC(=O)c2cc(S(=O)(=O)N3CCc4ccccc43)cn2C)cc1OC returned AmpC inh detg -1%, HCV inh inconclusive, AmpC inh no detg 31%, HCMV inh 16 and FMDV antiviral -12%.
Screening O=[N+]([O-])c1cc(Cl)cc(C2=NCCN2)c1 returned AmpC inh detg -8%, HCV inh 8.9µM*, AmpC inh no detg 69%, HCMV inh 20 and FMDV antiviral 4%.
`Cc1ccc(-c2cc(C(F)F)n3ncc(C(=O)Nc4c(C)nn(Cc5ccccc5Cl)c4C)c3n2)cc1` gave AmpC inh detg -10%, HCV inh inconclusive, AmpC inh no detg -11%, HCMV inh -95* and FMDV antiviral inconclusive.
`COc1ccc(NC(=O)O/N=C2/CCCc3ccc(OC)cc32)cc1` gave AmpC inh detg 6%, HCV inh 2.8µM*, AmpC inh no detg -29%, HCMV inh -73* and FMDV antiviral 1%.
For Cc1ccc(Nc2ncnc3onc(C)c23)cc1Cl the results were AmpC inh detg -3%, HCMV inh 3 and FMDV antiviral -17%.
`CC1CCCCN1Cc1c(O)ccc2c(=O)c(-c3nc4ccccc4s3)c(N)oc12` (centres undefined) gave AmpC inh detg -1%, HCV inh 10µM*, AmpC inh no detg 190%, HCMV inh -16 and FMDV antiviral inconclusive.
`NC(=O)C1CCCN(C(=O)CNC(=O)C23CC4CC(CC(C4)C2)C3)C1` (centres undefined) gave AmpC inh detg inconclusive, HCV inh 11%, AmpC inh no detg -30%, HCMV inh -9 and FMDV antiviral 4%.
`CCOc1ccccc1N1CCN(C(=S)NCc2ccccc2)CC1` gave AmpC inh detg 1%, HCV inh 13%, AmpC inh no detg 19%, HCMV inh -88* and FMDV antiviral 11%.
For COc1ccc(NC(=O)C2CCCCN2S(=O)(=O)c2ccc(F)cc2)cc1 (centres undefined) the results were AmpC inh detg 12%, HCV inh inconclusive, AmpC inh no detg 3.2µM*, HCMV inh 37 and FMDV antiviral 5%.
Screening CC(C)c1ccc(C2c3c(-c4ccccc4O)n[nH]c3C(=O)N2Cc2ccncc2)cc1 (centres undefined) returned AmpC inh detg 21%, HCMV inh -79* and FMDV antiviral -22%.
COc1ccc(NC(=O)CN(C)C(=O)COc2ccccc2Cc2ccccc2)cc1 was read as AmpC inh detg 1%, HCV inh inconclusive, AmpC inh no detg 30%, HCMV inh inconclusive and FMDV antiviral 0%.
`CC(=O)C(C)Oc1ccc2c3c(c(=O)oc2c1)CCCCC3` (centres undefined) gave AmpC inh detg -1%, HCV inh 35µM*, AmpC inh no detg 46%, HCMV inh 4 and FMDV antiviral 16%.
COc1ccc(OC)c(S(=O)(=O)N2CCC(C(=O)Nc3cccc(C)c3C)CC2)c1 was read as AmpC inh detg -4%, HCV inh -20%, AmpC inh no detg 9%, HCMV inh -22 and FMDV antiviral -29%.
For COc1cccc2sc(N(CCCN(C)C)C(=O)c3ccc(S(=O)(=O)N4CCCc5ccccc54)cc3)nc12 the results were AmpC inh detg -6%, HCV inh 14µM*, AmpC inh no detg 173%, HCMV inh -71* and FMDV antiviral inconclusive.
Screening CCOc1ccc(NC(=O)/C=C\C(=O)N(c2ccc(C(C)C)cc2)C(C(=O)NCc2ccco2)c2ccc(F)cc2)cc1 (centres undefined) returned AmpC inh detg 10%, HCMV inh -61* and FMDV antiviral -15%.
Screening Cc1ccc(CSc2nnc3ccc(-c4ccncc4)nn23)cc1 returned AmpC inh detg inconclusive, HCV inh -17%, AmpC inh no detg 63%, HCMV inh -60* and FMDV antiviral 1%.
Cc1cc(=O)oc2c3c(cc(OCC(=O)Nc4cccnc4)c12)OC(C)(C)CC3 was read as AmpC inh detg inconclusive, HCV inh inconclusive, AmpC inh no detg -26%, HCMV inh 2 and FMDV antiviral -21%.
`CN(C)/C=N/c1ncc(C(=O)c2ccc(Cl)cc2)s1` gave AmpC inh detg 2%, HCV inh -4%, AmpC inh no detg -16%, HCMV inh -5 and FMDV antiviral 1%.
Cc1ccc(CCNC(=O)CCCn2c(=O)c3ccccc3n(Cc3ccccc3C#N)c2=O)cc1 was read as AmpC inh detg 20%, HCMV inh -6 and FMDV antiviral -24%.
CCN(CC)C(=O)c1sc2c(c1C)c(=O)n(-c1ccc(C)c(C)c1)c(=O)n2Cc1cccc(Cl)c1 was read as AmpC inh detg -2%, HCMV inh -14 and FMDV antiviral -9%.
Cc1ccc(-c2cc(C(=O)N3N=C(C(F)F)CC3(O)C(F)F)c3ccccc3n2)cc1C (centres undefined) was read as AmpC inh detg -3%, HCV inh inconclusive, AmpC inh no detg -39%, HCMV inh -89* and FMDV antiviral 16%.
